# Over roughly 1,100 sequences, “thermal melting temperature (Tm) of peptide-HLA complex” has its median near 58; the lowest 2% begin near 42. Shown is part of a subset that was picked to be rich in the lowest values.
# Target: HLA-A*02:01
# Experiment: thermal melting temperature (Tm) of peptide-HLA complex; higher = more thermostable pHLA complex
# Settings: C1R-A*02:01
# 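Also: lysates heated 10 min at 37–73 °C, complexes pulled down with pan-HLA I antibody, peptide signal by DIA-MS relative to 37 °C, Tm where half the complex is unfolded.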
row,Sequence,thermal melting temperature [°C]
1,GLLQINDKIAL,41.7
2,TLLDPNEKYLL,61.3
3,GVIDGHIYAV,61.7
4,LLYDGKLSSA,59.4
5,ILSGVIRSV,56.6
6,RLAEALPKQSV,41.8
7,FLSDGTIISV,57.5
8,ALLDQLHTL,62.5
9,TLSDLRVYL,64.7
10,FLSELTQQL,59.5
11,VLHELTFQA,60.4
12,FLIPIYHQV,62.7
13,IQDDMQTLYV,43.4
14,RLWNETVEL,63.7
15,ALFPERITV,61.6
16,YQLEAEFVGV,58.7
17,SLIRNLEQL,51.2
18,KLLDIPGLEV,61.3

row,Sequence,thermal melting temperature [°C]
1,RLQEEINEV,55.3
2,VLAPHLTRA,53
3,VLADQEVRL,58.4
4,YLDIKGLLDV,56
5,FVADGIFKA,41.1
6,ILANDGVLLAA,59.6
7,SLFPGKLEV,60.4
8,HIADVSHFI,55.3
9,FTQDSNYLL,49.1
10,SIAPRMMSV,48.1
11,RIADGLPVAV,41
12,YLKDLIEEV,62.8
13,KLDFANNVQL,50.3
14,GLNEEIARV,64
15,AMNDILAQV,62.2
16,IAPPVPLKA,53
17,YQIAEQFRV,61.3
18,SLLGGVLRV,55.7

# Source: the supplement of paper PMC7726561
